Laboratory results published in PubChem BioAssay (EPA / NIEHS).
Where “and” joins values, the source holds several entries; their conditions need not be identical. Equal entries are not always repeated. Inconclusive results are not listed. Some structures have more than one record in an assay (separate samples or runs), and their calls can disagree. Calls of active or inactive are those of the source. How the source made its calls, unless noted: active means hit-call score of the fitted dose curve at least 0.9, where 1 is the maximum; inconclusive means response in the unintended direction; inactive means score below 0.9.

Key:
[1] = biological target: Bile acid receptor (Homo sapiens) (UniProt Q96RI1); assay: ATG_IR1_CIS: Attagene CIS-FACTORIAL HepG2 Assay for human Nuclear Receptor Subfamily 1 Group H Member 4 (NR1H4), IR1 submotif (AID 2282946; active means hit-call score of the fitted dose curve at least 0.9, where 1 is the maximum; inactive means score below 0.9); conditions: IR1 reporter transcription, actives raise or lower the signal
How it was run: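 Transient MRTU transfection, HepG2; 24 h dosing; RNA → RT-PCR → 6-FAM primer extension → HpaI digest → capillary electrophoresis fluorescence. Gain/loss of signal fitted relative to DMSO.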

[2] = ATG_PPRE_CIS: Attagene CIS-FACTORIAL HepG2 Assay for human Peroxisome Proliferator-activated Response Element (PPRE) (AID 2282958; active means hit-call score of the fitted dose curve at least 0.9, where 1 is the maximum; inactive means score below 0.9); conditions: HepG2 PPRE cis-element reporter, Attagene transcription factor profiling; actives raise or lower the signal
How it was run: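 HepG2 cells transiently transfected with multiplexed cis-element reporter units measure endogenous transcription factor activity. After 24 h compound exposure, reporter mRNA is quantified by RT-PCR, 6-FAM labeling, HpaI digestion and capillary electrophoresis; bidirectional fits are made against DMSO baseline.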

[3] = ATG_M_19_TRANS: Attagene TRANS-FACTORIAL HepG2 Assay for M19 Transcription Factor (Internal Marker) (AID 2282974); conditions: HepG2 Attagene TRANS-FACTORIAL M19 internal marker reporter
How it was run: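 HepG2 cells transiently transfected with multiple GAL4-UAS reporter transcription units were exposed to chemicals for 24 h. Reporter mRNA was read by RT-PCR, 6-FAM primer extension, HpaI digestion and capillary electrophoresis; gain of signal fitted relative to DMSO.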

[4] = ATG_GAL4_TRANS: Attagene TRANS-FACTORIAL HepG2 Assay for GAL4 (Internal Marker) (AID 2282976); conditions: HepG2 Attagene TRANS GAL4 internal marker reporter
How it was run: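 RT-PCR/capillary electrophoresis readout of reporter mRNA. HepG2, transient MRTU transfection (GAL4-UAS reporters), 24 h compound exposure. Background-control endpoint, positive direction vs DMSO baseline.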

[5] = ATG_M_32_TRANS: Attagene TRANS-FACTORIAL HepG2 Assay for M32 Transcription Factor (Internal Marker) (AID 2282984); conditions: HepG2 Attagene TRANS M32 internal marker reporter;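 further: transcript level of a background control reporter unit measured by RT-PCR and capillary electrophoresis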
How it was run: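 Human hepatoma HepG2, transient MRTU transfection, 24 h treatment. RNA → RT-PCR → fluorescent primer extension → HpaI digest (2 h, 37 C) → CE. Positive-direction fit vs DMSO.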

[6] = biological target: Nuclear receptor subfamily 4 group A member 2 (Homo sapiens) (UniProt P43354); assay: ATG_NURR1_TRANS: Attagene TRANS-FACTORIAL HepG2 Assay for human Nuclear Receptor Related Protein 1 (NURR1) (AID 2282985); conditions: HepG2 Attagene TRANS reporter, mRNA readout
How it was run: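 After 24 h chemical dosing, total RNA from transiently transfected HepG2 cells was reverse-transcribed and reporter cDNA PCR-amplified, FAM-labelled and analysed by capillary electrophoresis. Activity fitted in positive direction, DMSO as negative control.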

[7] = biological target: human Peroxisome Proliferator-activated Receptor delta (PPARd), PPARD (gene 5467) (UniProt Q03181); assay: ATG_PPARd_TRANS: Attagene TRANS-FACTORIAL HepG2 Assay for human Peroxisome Proliferator-activated Receptor delta (PPARd) (AID 2283002)
How it was run: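 HepG2 cells transiently transfected with multiplexed GAL4-UAS reporter units and exogenous chimeric NR-Gal4 proteins; 24 h compound exposure. Reporter mRNA measured by RT-PCR, 6-FAM labelling, HpaI digestion and capillary electrophoresis; gain of signal versus DMSO.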

[8] = CCTE_Harrill_HTTr_Viability_MCF7: CCTE's 6-hour Cell Viability Assessment for the High-Throughput Transcriptomics (HTTr) Platform, in MCF-7 cells cultured in DMEM + 10% fetal bovine serum, Harrill Lab (AID 2284010; active means hit-call score of the fitted dose curve at least 0.9, where 1 is the maximum; inactive means score below 0.9)
How it was run: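 MCF-7 cells in DMEM + 10% FBS, 384-well, exposed 6 h to an eight-point dilution series. Membrane integrity scored by high-content imaging of propidium iodide exclusion; bidirectional fit versus DMSO.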

[9] = CCTE_Harrill_HTTr_Apoptosis_MCF7: CCTE's 6-hour Apoptosis Assessment for the High-Throughput Transcriptomics (HTTr) Platform, in MCF-7 cells cultured in DMEM + 10% fetal bovine serum, Harrill Lab (AID 2284011; active means hit-call score of the fitted dose curve at least 0.9, where 1 is the maximum; inactive means score below 0.9)
How it was run: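 Read-out: CellEvent Caspase 3/7 Green signal by high content imaging, gain-of-signal indicating apoptosis. MCF-7 cells, DMEM + 10% FBS, eight-point dilution series, 6 h exposure. Curves fitted bidirectionally relative to DMSO negative control.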

[10] = biological target: human RAR-related Orphan Receptor beta (RORb), RORB (gene 6096) (UniProt Q92753); assay: ATG_RORb_TRANS: Attagene TRANS-FACTORIAL HepG2 Assay for human RAR-related Orphan Receptor beta (RORb) (AID 2283010)
How it was run: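 HepG2 cells transiently transfected with GAL4-UAS reporter units expressing chimeric NR-Gal4 protein; reporter mRNA measured 24 h after dosing by RT-PCR, 6-FAM labelling and capillary electrophoresis. Gain-of-signal fitted relative to DMSO baseline.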

[11] = biological target: human RAR-related Orphan Receptor gamma (RORg), RORC (gene 6097) (UniProt P51449); assay: ATG_RORg_TRANS: Attagene TRANS-FACTORIAL HepG2 Assay for human RAR-related Orphan Receptor gamma (RORg) (AID 2283011)
How it was run: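 Transient MRTU transfection of HepG2 (TRANS format, exogenous NR-Gal4 chimera). 24 h dosing. Total RNA → oligo(dT) RT → PCR → 6-FAM labelling → HpaI cut → CE. Gain vs DMSO.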

[12] = biological target: Retinoic acid receptor alpha (Homo sapiens) (UniProt P10276); assay: ATG_DR5_RAR_CIS: Attagene CIS-FACTORIAL HepG2 Assay for human Retinoic Acid Receptor Alpha (RARE), DR5 submotif (AID 2282934; active means hit-call score of the fitted dose curve at least 0.9, where 1 is the maximum; inactive means score below 0.9;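 on AC50: reporter responds to endogenous RAR alpha beta and gamma in HepG2 not RARA alone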); conditions: HepG2 Attagene cis-factorial RARE DR5 reporter, mRNA; actives raise or lower the signal
How it was run: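 HepG2 cells transiently transfected with multiplexed reporter units under cis (DR5 RARE) promoters, so endogenous transcription factor activity is measured. After 24 h compound exposure, reporter mRNA is quantified by RT-PCR with fluorescent labelling and capillary electrophoresis; bidirectional fitting versus DMSO.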

[13] = biological target: Oxysterols receptor LXR-alpha (Homo sapiens) (UniProt Q13133); assay: ATG_LXRa_TRANS: Attagene TRANS-FACTORIAL HepG2 Assay for human Liver X Receptor alpha (LXRa) (AID 2282980); conditions: HepG2 Attagene TRANS reporter, LXRa transactivation
How it was run: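 Read-out: reporter transcript levels by RT-PCR plus capillary electrophoresis, fluorescence intensity. Transiently transfected HepG2, exogenous NR-GAL4 chimera, GAL4-UAS reporters; 24 h compound exposure. Activity = increase over DMSO negative control.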

[14] = biological target: human Thyroid Receptor alpha (THRa1), THRA (gene 7067) (UniProt P10827); assay: ATG_THRa1_TRANS: Attagene TRANS-FACTORIAL HepG2 Assay for human Thyroid Receptor alpha (THRa1) (AID 2283014)
How it was run: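 Transient HepG2 transfection, NR-Gal4 chimera driving GAL4-UAS reporters; 24 h compound exposure; total RNA, oligo(dT) RT, PCR, fluorescent primer extension, capillary electrophoresis. Upward direction vs DMSO control.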

[15] = TOX21_p53_BLA_p2_viability: Viability Assessment in the Tox21 HCT-116 p53 Agonism Beta-lactamase Assay, Phase 2 (AID 2283591);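 further: compound exposure lasted 16 h at 37 °C; actives lower the ATP signal meaning cytotoxicity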
How it was run: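 HCT-116 p53-bla cells (4000/well) rested 5 h at 37C, then received compounds in DMSO (217-fold dilution) for 16 h at 37C, 5% CO2. After the CCF4 read, CellTiter-Glo was added; ATP luminescence was read after 30 min at room temperature.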

[16] = TOX21_p53_BLA_p3_viability: Viability Assessment in the Tox21 HCT-116 p53 Agonism Beta-lactamase Assay, Phase 3 (AID 2283593);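 further: cells exposed to compound for 16 h before reading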
How it was run: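 HCT-116 cells (4000/well) rested 5 h at 37C, then got DMSO compounds by pin tool (217-fold dilution) for 16 h at 37C, 5% CO2. After the bla read, CellTiter-Glo was added and luminescence read at 30 min, room temperature.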

[17] = TOX21_p53_BLA_p4_viability: Viability Assessment in the Tox21 HCT-116 p53 Agonism Beta-lactamase Assay, Phase 4 (AID 2283597);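 further: hits lower the luminescence signal meaning cytotoxicity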
How it was run: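 We seeded HCT116 p53 reporter cells at 4000/well and waited 5 h. We then added compounds in DMSO at a 217-fold dilution and incubated for 16 h. Viability was read as CellTiter-Glo luminescence after 30 min at RT.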

[18] = ACEA_ER_AUC_viability: ACEA Biosciences xCELLigence Real-Time Cell Analysis on Estrogen Receptor Agonism for Viability (AID 2283782);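 further: continuous compound exposure with impedance area under curve over 80 h; hit means loss of impedance signal meaning reduced cell growth or viability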
How it was run: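 T-47D human breast cells in phenol red-free RPMI1640 with 10% charcoal-stripped FBS were dosed with an 8-point 1:4 dilution series from 100 uM top final concentration, in duplicate. Impedance-based growth was followed for 80 h; AUC analysed versus DMSO.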

[19] = biological target: Oxysterols receptor LXR-beta (Homo sapiens) (UniProt P55055); assay: ATG_LXRb_TRANS: Attagene TRANS-FACTORIAL HepG2 Assay for human Liver X Receptor beta (LXRb) (AID 2282981); conditions: HepG2 Attagene TRANS GAL4-LXRb reporter, mRNA
How it was run: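 In this TRANS format, exogenous chimeric NR-Gal4 protein activity, not endogenous factors, drives reporter expression in transfected human HepG2 cells. Exposure lasted 24 h; reporter mRNA was read by fluorescent capillary electrophoresis.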

[20] = biological target: Nuclear receptor subfamily 1 group I member 3 (Homo sapiens) (UniProt Q14994); assay: ATG_CAR_TRANS: Attagene TRANS-FACTORIAL HepG2 Assay for human Constitutive Androstane Receptor (CAR) (AID 2282969); conditions: HepG2 Attagene TRANS-FACTORIAL CAR reporter;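 further: activators raise reporter mRNA above DMSO so AC50 marks induction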
How it was run: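 HepG2 cells transiently transfected with multiplexed GAL4-UAS reporter units expressing chimeric NR-Gal4 proteins; compound exposure 24 h. Reporter mRNA measured by RT-PCR, 6-FAM labelling, HpaI digestion and capillary electrophoresis; gain-of-signal fitted against DMSO baseline.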

Measured: AC50

Chain of human RAR-related Orphan Receptor gamma (RORg), RORC (gene 6097) (P51449 whole entry, looked up, the tested form may be a part): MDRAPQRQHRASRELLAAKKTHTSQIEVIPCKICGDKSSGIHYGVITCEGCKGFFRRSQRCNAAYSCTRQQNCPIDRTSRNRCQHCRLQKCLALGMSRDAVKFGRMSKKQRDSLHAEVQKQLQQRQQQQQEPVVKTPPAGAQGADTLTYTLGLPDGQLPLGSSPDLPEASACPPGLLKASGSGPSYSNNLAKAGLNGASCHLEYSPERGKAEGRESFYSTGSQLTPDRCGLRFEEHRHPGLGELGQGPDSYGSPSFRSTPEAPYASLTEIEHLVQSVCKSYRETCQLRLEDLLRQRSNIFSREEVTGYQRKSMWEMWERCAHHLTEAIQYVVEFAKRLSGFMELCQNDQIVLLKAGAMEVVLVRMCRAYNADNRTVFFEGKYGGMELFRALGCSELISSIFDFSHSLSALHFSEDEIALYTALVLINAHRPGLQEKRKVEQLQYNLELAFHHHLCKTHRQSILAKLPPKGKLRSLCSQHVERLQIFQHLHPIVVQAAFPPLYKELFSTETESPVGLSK
Chain of Oxysterols receptor LXR-alpha (Homo sapiens) (Q13133 whole entry, looked up, the tested form may be a part): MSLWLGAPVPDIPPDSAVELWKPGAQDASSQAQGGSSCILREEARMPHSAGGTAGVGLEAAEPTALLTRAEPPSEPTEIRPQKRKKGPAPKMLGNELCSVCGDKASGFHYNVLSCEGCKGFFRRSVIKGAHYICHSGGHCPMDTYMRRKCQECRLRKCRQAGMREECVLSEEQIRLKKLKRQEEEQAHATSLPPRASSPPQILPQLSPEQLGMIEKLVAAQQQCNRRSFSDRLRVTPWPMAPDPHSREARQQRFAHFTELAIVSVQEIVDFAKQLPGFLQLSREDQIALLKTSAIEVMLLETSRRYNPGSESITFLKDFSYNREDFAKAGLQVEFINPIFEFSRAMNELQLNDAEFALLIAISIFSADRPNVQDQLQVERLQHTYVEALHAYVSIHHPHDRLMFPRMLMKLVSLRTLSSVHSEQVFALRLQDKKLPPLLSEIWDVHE
Chain of human RAR-related Orphan Receptor beta (RORb), RORB (gene 6096) (Q92753 whole entry, looked up, the tested form may be a part): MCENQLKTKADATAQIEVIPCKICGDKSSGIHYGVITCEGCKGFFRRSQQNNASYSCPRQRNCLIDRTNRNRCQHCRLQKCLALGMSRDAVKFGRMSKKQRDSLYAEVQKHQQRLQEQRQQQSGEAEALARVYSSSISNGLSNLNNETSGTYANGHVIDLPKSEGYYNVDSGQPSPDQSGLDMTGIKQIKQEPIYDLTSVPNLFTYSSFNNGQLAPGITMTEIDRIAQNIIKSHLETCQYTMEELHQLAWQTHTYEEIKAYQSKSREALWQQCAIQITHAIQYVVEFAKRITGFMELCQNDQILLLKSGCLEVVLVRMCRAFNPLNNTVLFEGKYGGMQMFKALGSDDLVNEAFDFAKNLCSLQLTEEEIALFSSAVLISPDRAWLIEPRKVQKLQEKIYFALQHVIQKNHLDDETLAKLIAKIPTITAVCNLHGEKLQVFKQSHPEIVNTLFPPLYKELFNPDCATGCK
Chain of Nuclear receptor subfamily 4 group A member 2 (Homo sapiens) (P43354 whole entry, looked up): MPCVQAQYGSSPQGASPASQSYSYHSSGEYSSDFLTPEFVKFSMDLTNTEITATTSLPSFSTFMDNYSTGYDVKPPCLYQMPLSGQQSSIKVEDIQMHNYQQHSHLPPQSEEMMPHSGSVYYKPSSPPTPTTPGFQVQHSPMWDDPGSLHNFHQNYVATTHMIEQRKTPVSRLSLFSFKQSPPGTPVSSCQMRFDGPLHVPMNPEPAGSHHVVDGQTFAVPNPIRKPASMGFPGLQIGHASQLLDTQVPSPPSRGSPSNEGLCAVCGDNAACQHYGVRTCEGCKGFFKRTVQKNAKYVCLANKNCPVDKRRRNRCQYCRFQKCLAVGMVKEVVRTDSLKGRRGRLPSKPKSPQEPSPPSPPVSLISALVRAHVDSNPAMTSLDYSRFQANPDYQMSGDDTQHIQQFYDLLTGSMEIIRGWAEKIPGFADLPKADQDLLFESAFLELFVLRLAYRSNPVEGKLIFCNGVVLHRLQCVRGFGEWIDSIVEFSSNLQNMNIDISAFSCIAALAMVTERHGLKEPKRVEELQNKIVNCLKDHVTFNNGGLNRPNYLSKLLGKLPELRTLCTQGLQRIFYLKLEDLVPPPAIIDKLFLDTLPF
Chain of Retinoic acid receptor alpha (Homo sapiens) (P10276 whole entry, looked up): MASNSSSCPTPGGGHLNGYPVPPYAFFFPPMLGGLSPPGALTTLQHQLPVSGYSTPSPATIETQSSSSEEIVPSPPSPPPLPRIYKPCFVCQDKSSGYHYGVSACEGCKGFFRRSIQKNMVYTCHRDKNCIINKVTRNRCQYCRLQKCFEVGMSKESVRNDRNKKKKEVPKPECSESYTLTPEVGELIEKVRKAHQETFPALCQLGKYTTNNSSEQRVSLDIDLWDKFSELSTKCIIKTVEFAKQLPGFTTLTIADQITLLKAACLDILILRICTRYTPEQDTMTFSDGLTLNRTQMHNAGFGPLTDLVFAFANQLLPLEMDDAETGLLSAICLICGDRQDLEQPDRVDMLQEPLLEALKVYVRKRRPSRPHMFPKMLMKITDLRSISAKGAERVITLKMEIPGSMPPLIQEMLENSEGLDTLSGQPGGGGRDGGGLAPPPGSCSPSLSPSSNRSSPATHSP
Chain of human Peroxisome Proliferator-activated Receptor delta (PPARd), PPARD (gene 5467) (Q03181 whole entry, looked up, the tested form may be a part): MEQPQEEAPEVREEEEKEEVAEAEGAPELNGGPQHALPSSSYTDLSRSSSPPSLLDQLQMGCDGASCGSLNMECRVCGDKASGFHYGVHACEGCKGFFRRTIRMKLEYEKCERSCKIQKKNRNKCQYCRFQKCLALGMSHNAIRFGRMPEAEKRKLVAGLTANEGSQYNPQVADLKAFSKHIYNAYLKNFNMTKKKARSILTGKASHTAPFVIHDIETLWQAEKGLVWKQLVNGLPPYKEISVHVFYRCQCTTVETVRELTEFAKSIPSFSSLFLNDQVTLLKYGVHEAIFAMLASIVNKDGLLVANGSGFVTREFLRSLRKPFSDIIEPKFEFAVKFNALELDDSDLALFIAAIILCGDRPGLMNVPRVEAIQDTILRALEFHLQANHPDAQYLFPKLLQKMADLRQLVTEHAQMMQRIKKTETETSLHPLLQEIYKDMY
Chain of Nuclear receptor subfamily 1 group I member 3 (Homo sapiens) (Q14994 whole entry, looked up, the tested form may be a part): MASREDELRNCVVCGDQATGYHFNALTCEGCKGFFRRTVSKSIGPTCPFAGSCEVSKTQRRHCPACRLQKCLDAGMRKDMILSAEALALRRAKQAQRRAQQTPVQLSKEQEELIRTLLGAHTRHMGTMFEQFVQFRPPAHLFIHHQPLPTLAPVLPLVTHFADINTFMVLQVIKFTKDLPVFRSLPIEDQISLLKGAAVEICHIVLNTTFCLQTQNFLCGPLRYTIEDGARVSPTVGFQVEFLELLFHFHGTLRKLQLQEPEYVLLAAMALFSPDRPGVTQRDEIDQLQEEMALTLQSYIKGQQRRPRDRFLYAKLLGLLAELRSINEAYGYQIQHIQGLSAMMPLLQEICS
Chain of Bile acid receptor (Homo sapiens) (Q96RI1 whole entry, looked up): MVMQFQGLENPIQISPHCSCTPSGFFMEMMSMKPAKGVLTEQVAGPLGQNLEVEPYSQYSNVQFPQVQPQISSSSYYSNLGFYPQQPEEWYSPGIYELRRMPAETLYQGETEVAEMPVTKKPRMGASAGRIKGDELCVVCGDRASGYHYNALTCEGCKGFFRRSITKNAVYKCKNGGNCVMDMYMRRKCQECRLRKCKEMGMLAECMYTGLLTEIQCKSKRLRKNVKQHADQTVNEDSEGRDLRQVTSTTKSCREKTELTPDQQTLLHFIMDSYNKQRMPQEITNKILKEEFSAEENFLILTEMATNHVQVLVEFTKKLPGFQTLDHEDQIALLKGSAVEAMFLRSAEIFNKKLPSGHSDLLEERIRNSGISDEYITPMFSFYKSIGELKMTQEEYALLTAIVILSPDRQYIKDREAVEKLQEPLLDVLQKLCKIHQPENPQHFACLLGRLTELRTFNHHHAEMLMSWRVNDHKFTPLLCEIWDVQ
Chain of human Thyroid Receptor alpha (THRa1), THRA (gene 7067) (P10827 whole entry, looked up, the tested form may be a part): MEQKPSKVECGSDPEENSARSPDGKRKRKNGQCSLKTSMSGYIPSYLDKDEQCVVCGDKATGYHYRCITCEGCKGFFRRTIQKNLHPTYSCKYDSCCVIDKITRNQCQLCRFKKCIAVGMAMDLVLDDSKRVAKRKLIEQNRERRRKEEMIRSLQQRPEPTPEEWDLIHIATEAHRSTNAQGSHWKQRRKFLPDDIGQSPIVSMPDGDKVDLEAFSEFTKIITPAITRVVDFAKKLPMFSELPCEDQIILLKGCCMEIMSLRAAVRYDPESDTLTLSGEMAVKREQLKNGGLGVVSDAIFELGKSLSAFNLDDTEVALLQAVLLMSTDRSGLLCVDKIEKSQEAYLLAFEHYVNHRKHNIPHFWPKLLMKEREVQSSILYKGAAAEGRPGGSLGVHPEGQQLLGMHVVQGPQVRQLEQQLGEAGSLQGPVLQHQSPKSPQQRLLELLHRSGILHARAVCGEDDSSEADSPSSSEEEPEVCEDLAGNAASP
Chain of Oxysterols receptor LXR-beta (Homo sapiens) (P55055 whole entry, looked up, the tested form may be a part): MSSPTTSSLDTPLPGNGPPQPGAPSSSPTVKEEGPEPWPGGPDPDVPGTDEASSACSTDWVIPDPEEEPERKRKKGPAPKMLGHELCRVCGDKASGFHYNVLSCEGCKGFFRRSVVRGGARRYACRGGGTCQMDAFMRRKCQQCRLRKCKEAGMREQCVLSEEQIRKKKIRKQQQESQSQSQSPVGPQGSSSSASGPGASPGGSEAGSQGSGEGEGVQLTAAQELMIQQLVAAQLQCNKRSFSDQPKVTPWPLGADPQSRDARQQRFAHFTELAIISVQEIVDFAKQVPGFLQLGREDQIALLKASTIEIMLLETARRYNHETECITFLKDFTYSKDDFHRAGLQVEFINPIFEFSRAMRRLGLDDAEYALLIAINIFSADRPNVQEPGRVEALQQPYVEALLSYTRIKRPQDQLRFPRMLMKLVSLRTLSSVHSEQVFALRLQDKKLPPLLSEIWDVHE

CC(C)(C)C(O)C(Oc1ccc(-c2ccccc2)cc1)n1cncn1 (stereo not drawn)
inactive: [2] | [3] | [4] | [5] | [7] | [8] | [9]
active: [1] 55.2 µM | [6] 53.9 µM

CCc1cc(C)cc(CC)c1-c1c(OC(=O)C(C)(C)C)n2n(c1=O)CCOCC2
inactive: [1] | [3] | [4] | [5] | [6] | [7] | [10] | [11] | [8] | [9]

Nc1ccccc1C(=O)Oc1ccc2ccccc2c1
inactive: [3] | [13] | [6] | [14] | [16] | [17]
active: [12] 173 µM | [1] 26.1 µM | [15] 85.3 µM | [18] 24.4 µM

C[C@]12CCC(=O)C(O)=C1CC[C@@H]1[C@@H]2CC[C@]2(C)C(=O)CC[C@@H]12
inactive: [3] | [4] | [13] | [19] | [15] | [16] | [17] | [8] | [9]

[N-]=[N+]=CC(=O)OC[C@H](N)C(=O)O
not listed: [2] | [3] | [5] | [11] | [14] | [18] | [20]
inactive: all other assays above

Nc1ccc(-c2ccc(N)c(N)c2)cc1N
inactive: [12] | [1] | [2] | [19] | [7] | [11] | [18]

CCCCOP(=O)(O)OCCCC
active: [18] 20.3 µM
inactive: [1] | [13] | [19] | [5] | [7] | [14]

O=C1C(Cl)=C(Cl)C(=O)C(Cl)=C1Cl
inactive: [12] | [20] | [13] | [19] | [5] | [6] | [7] | [11] | [14] | [15] | [8] | [9]
active: [1] 72.4 µM | [15] 58.9 µM | [16] 21.6 µM and 44.2 µM | [17] 73.4 µM and 73.7 µM | [18] 81.6 µM

C=CCc1ccc(OC(=O)Cc2ccccc2)c(OC)c1
not listed: [1] | [4] | [8] | [9] | [10] | [16] | [17] | [19]
inactive: all other assays above

COC(=O)COc1ccc(Cl)cc1Cl
inactive: [12] | [3] | [4] | [5] | [10] | [11] | [14] | [15] | [16] | [17]

Nc1c(Cl)c(Cl)c(Cl)c(Cl)c1Cl
inactive: [12] | [2] | [13] | [5] | [6] | [7] | [14] | [18]
active: [20] 27.3 µM | [19] 26.1 µM

CCc1cccc(C)c1N(C(=O)CCl)[C@@H](C)COC
inactive: [12] | [20] | [3] | [6] | [15] | [16] | [17] | [8] | [9]
